# Only some compounds are listed: those with a hit (about 1.3% of all), similar ones and a draw of the others.
# 3CLpro inhibitor = SARS-CoV 3CLpro protease inhibition; recombinant SARS-CoV 3CLpro, quenched FRET peptide cleavage; inhibition, % at 6 µM; actives 0.14% (n = 290,000); AID 1706; in the data active means inhibition above about 12%
# BJeLR viability = BJeLR cell viability loss. BJeLR (HRASV12) viability, CellTiter-Glo ATP luminescence, 48 h. inhibition, % (no concentration beside the values). actives 0.17% (n = 300,000). AID 1554; in the data active means inhibition above about 50%; inconclusive means no clear call, values can overlap the other calls
# PfHsp40 yeast = rescue of PfHsp40-mediated yeast toxicity; S. cerevisiae expressing PfHsp40, growth rescue, ATP luminescence; growth rescue, % at 12.5 µM; actives 0.68% (n = 340,000); in the data active means growth rescue above about 28%, passing the limit was not always enough; inconclusive means no clear call, values can overlap the other calls;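 further: yeast W303a lacking pdr1 and pdr3 grown in galactose medium; growth measured after three days at 30 °C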
# Sa ugtP lethal = compounds lethal to S. aureus RN4220 ugtP deletion mutant; growth inhibition, % (no concentration beside the values); actives 0.54% (n = 330,000); AID 1259309; OD600 growth, 16 h; in the data active means growth inhibition above about 68%;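 further: plate controls were untreated wells for no effect and antibiotic for full effect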
# RN4220 kill = S. aureus RN4220 growth inhibition | inhibition, % (test concentration not listed) | OD600, 16 h | actives 0.33% (n = 330,000); in the data active means inhibition above about 85%;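 further: plate controls were untreated cells for no effect and reference antibiotic for full effect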
# Numbers without * were called inactive; ? = inconclusive; nt = no result shown; + = active, no number.
SMILES,3CLpro inhibitor,BJeLR viability,PfHsp40 yeast,Sa ugtP lethal,RN4220 kill
CC(NC(=O)OCc1ccccc1)C(=O)OCN1C(=O)c2ccccc2C1=O (stereo unspecified),6,0,-1,-6,-5
Cc1ccc(NC(=O)c2ccc(Cl)c(NC(=O)c3cccs3)c2)cc1,-3,13,35*,3,8
CCc1c(C(=O)OC)nnc2cc(C)nn12,-2,3,-3,0,2
CC12CCC(O)CC1=CCC1C2CCC2(C)C(c3ccn[nH]3)CCC12 (stereo unspecified),nt,nt,0,98*,-1
C[C@@]12C(=O)Nc3ccc(F)cc3C(=O)N1[C@H]1c3ccccc3OC[C@@H]1[C@@H]2c1ccccc1,nt,nt,138*,nt,nt
CCCN1C/C(=C/c2ccc3c(c2)OCO3)C(=O)/C(=C/c2ccc3c(c2)OCO3)C1,0,53*,5,3,2
O=C(c1ccc(COc2c(F)c(F)cc(F)c2F)o1)N1CCN(c2ccc(Cl)cc2)CC1,1,4,1,-33,2
COc1ccc(-c2ccc3n2Cc2cnnn2-c2ccccc2-3)cc1,nt,nt,137*,nt,nt
CN(C)c1nc(-c2ccccc2)c2cnn(Cc3ccccc3)c2n1,2,-6,2,89*,-7
Cc1ccc(SCCC(=O)N2CCCC2)cc1,-4,1,42*,0,7
C(=N/N1CCN(c2ccccc2)CC1)/c1ccncc1,5,-1,164*,nt,nt
COc1cccc(-c2nnc(NC(=O)c3ccc(Cl)s3)o2)c1,1,3,1,100*,100*
CCCCCCCCSc1n[nH]c(N)n1,3,-4,1,-1,-4
Cc1ccccc1-c1noc(-c2ccc(Cl)cc2)n1,0,0,-1,-9,2
NC(=O)c1nn(-c2cccc(Cl)c2)c(=O)cc1O,-1,-7,0,7,3
Cn1c(CNc2ccc(Cl)cc2)nnc1SCc1ccccc1,-1,-4,143*,-3,-8
Cc1csc2nc(CNS(=O)(=O)c3ccc4c(c3)OCCO4)cn12,2,3,63*,24,30
O=C(NC1c2ccccc2Oc2ccccc21)c1ccc([N+](=O)[O-])cc1,nt,nt,0,6,0
O=C(CS(=O)(=O)c1ccccc1)N1CCCCC1,2,-2,1,2,-1
CC(C)CC(=O)Nc1ccnn1C1CCN(C(=O)c2ccccc2F)CC1,6,-2,-1,14,5
O=S(=O)(c1ccc(Cl)cc1)c1snnc1-c1ccccc1,2,96*,3,0,3
S=C(NNc1ccnc2cc(Cl)ccc12)Nc1ccc(Cl)cc1Cl,1,14,2,6,90*
CC(C)(C)CC(=O)NC(=S)Nc1ccccc1C(F)(F)F,1,-6,6,93*,5
COCCn1c(SCC(=O)NC2CCCC2)nc2cccnc21,2,14,1,-8,6
COc1ccc(Br)cc1C=NNc1ccc(S(=O)(=O)Nc2ccccc2C(=O)O)cc1[N+](=O)[O-],nt,nt,nt,99*,100*
SMILES,3CLpro inhibitor,BJeLR viability,PfHsp40 yeast,Sa ugtP lethal,RN4220 kill
C=CCC[C@H](Cc1ccc(F)cc1)C(=O)OC[C@H](Cc1c[nH]c2ccccc12)NC(=O)[C@@H](CC=C)CC(=O)NCCO,nt,nt,47*,nt,nt
O=C(Nc1ccccc1Sc1ccccc1)c1ccccc1,3,2,1,49,-2
CN1CC2C3C(=O)N(C)C(=O)C3[C@](Cc3ccccc3)(C1=O)N2C(=O)c1ccc(Cl)cc1 (stereo partly specified),nt,nt,nt,-4,5
COc1ccc(CNCC(=O)Nc2cc(C)nn2-c2nc(C)cc(C)n2)cc1OC,-4,-1,nt,6,1
O=C(COc1ccc([N+](=O)[O-])cc1)Nc1ccc(C(=O)NCc2cccnc2)cc1,2,63*,1,10,3
COc1ccc(C(=O)NNC(=O)CSc2nnc(COc3ccccc3)n2C)cc1,-1,-12,1,8,3
Cc1ccc(CSC(Nc2ccc(F)cc2)=C(C#N)C#N)cc1,10,42,0,97*,97*
CSc1nc(N)nc(C2CC2)n1,1,-2,-1,14,5
Cc1ccc(C)c(N2CCN(C(=O)c3ccc(CS(=O)Cc4cccc(Cl)c4)o3)CC2)c1 (stereo unspecified),9,18,9,98*,1
Cc1cc(C)c2c(N=NN(C)C)[nH]nc2n1,-5,-4,68*,21,17
Clc1ccc2c(c1)c1ccccc1n2CN1CCOCC1,-2,0,31*,6,-26
O=C(Nc1ccc(Nc2ccccc2)cc1)C(Cl)(Cl)Cl,10,-18,33*,-4,-7
Cc1cccc(C)c1Nc1nnc(SCc2cn3cccc(C)c3n2)s1,1,nt,1,-3,8
COc1cc(CN2CCSCC2)cc(OC)c1OC,1,1,1,-2,0
Cc1ccc(NC(=S)N/N=C/c2ccc([N+](=O)[O-])s2)cc1,-3,-10,211*,nt,nt
Cc1nnc2n1NC(c1ccc(Cl)cc1)C(C(=O)N1CCC(C)CC1)S2 (stereo unspecified),1,-10,-1,-5,-18
O=c1cc(-c2ccccc2)[nH]n1-c1ccccc1,nt,nt,-1,-1,6
Cc1c(NC(=O)C23CC4CC(CC(Br)(C4)C2)C3)c(=O)n(-c2ccccc2)n1C,2,11,0,6,-5
Cc1cccc(COC(=O)CCCNC(=O)c2ccc(Cl)cc2)c1,nt,nt,77*,3,3
CC1(c2ccccc2)CC(C)(C)N2C(=O)C(=C3SC(=S)NC3=O)c3cccc1c32 (stereo unspecified),nt,nt,nt,100*,100*
COc1ccc(-c2oc3ccccc3c2C#CC(C)(C)O)cc1,nt,nt,38*,18,-3
CCCCCCCCCCCCCCCC[N+](C)(C)CC,nt,-5,5,100*,100*
CCOc1ccc(-c2nn[nH]n2)cc1OCC,-1,1,0,2,0
Cc1sc(NC(=O)c2ccco2)c(C(c2ccccc2)N2CCC(C)CC2)c1C (stereo unspecified),1,8,1,+,85
CC(c1ccc2c(c1)OCO2)n1c(=S)[nH]c2ccccc2c1=O (stereo unspecified),nt,nt,75*,-44,-15
Cc1c(CC(=O)N[C@@H](C)C(=O)O)c(=O)oc2cc3occ(-c4ccccc4)c3cc12,0,1,2,7,3
CCCCCCc1ccc(-c2ncc(N)cn2)cc1,3,-8,2,100*,5
Nc1c(Cl)ncnc1N/N=C/c1ccc2ccccc2n1,3,nt,503*,nt,nt
CCN1CCN(c2ccc(NC(=O)c3ccc([N+](=O)[O-])o3)cc2Cl)CC1,-1,5,0,99*,100*

# Source: PubChem BioAssay
